Test [1] addresses Cell division control protein 42 homolog (Homo sapiens) (UniProt P60953). The experiment in a line: inhibition of fluorescent GTP binding to constitutively active Cdc42 – biochemical, multiplex bead flow cytometry, Bodipy-FL-GTP, dose response (AID 1333;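 active = fitted half-maximal concentration within the tested dose range, moderate curve steepness, a statistically real signal drop, and little compound fluorescence or tag-binding interference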). On the technique in general: A flow cytometer gives signals particle by particle.
The target is the same in test [2]. The experiment in a line: inhibition of fluorescent GTP binding to wildtype Cdc42 – biochemical, multiplex bead flow cytometry, Bodipy-FL-GTP, dose response (AID 1334;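 active = fitted half-maximal concentration within the tested range, moderate curve steepness, significant signal drop, and little compound fluorescence or bead-linkage interference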). As to conditions: bead-based flow cytometry, Bodipy-FL-GTP binding to GST-Cdc42; at 100 µM (top of the series) unless noted.
Test [3] deals with GTPase HRas (Homo sapiens) (UniProt P01112). The experiment in a line: Ras wt fluorescent GTP loading blockade – biochemical, wildtype, multiplex bead flow cytometry, dose response (AID 1335;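 active = fitted half-maximal concentration within 10 nM to 100 µM, steepness 0.5 to 2, significant signal drop, low assay interference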). As to conditions: bead-based flow cytometry, Bodipy-GTP binding to GST-Ras; at 100 µM (top of the series) unless noted.
The subject of test [4] is Ras-related protein Rab-7a (dog), GTP binding. The experiment in a line: blockers of fluorescent GTP binding to Rab7 – biochemical, wildtype, multiplex bead flow cytometry, dose response (AID 1336).
Test [5] addresses Ras-related C3 botulinum toxin substrate 1 (Homo sapiens) (UniProt P63000). The experiment in a line: inhibition of wildtype Rac1 nucleotide loading – biochemical, multiplex bead flow cytometry, dose response (AID 1340;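 active = dose curve with midpoint inside tested range, moderate steepness, plateau gap beyond fit error, low compound glow and bead-link interference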). As to conditions: GST-Rac1 beads, Bodipy-FL-GTP binding; at 100 µM (top of the series) unless noted.
Test [6] concerns the target GTPase HRas (Homo sapiens) (UniProt P01112). The experiment in a line: blockade of GTP loading onto mutant Ras – biochemical, activated mutant, multiplex bead flow cytometry, dose response (AID 1341;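 active = dose-response curve with midpoint inside the tested range, moderate steepness, significant amplitude and little compound fluorescence or bead-attachment interference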;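 note: GST-tagged constitutively activated Ras mutant immobilized on beads and multiplexed with other GTPases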).

SMILES strings stand for the structures. For part of these data: Entries with a potency or affinity are not part of this list. Activity calls are given as the source filed them. Unless noted, the rule behind the calls is not given here.

Chain of Cell division control protein 42 homolog (Homo sapiens) (P60953 whole entry, looked up): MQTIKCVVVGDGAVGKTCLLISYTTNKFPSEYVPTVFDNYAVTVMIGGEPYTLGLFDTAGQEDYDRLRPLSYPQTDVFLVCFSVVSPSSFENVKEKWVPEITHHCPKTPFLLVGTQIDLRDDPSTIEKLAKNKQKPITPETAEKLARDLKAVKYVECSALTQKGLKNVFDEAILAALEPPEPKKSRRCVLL
Chain of GTPase HRas (Homo sapiens) (P01112 whole entry, looked up): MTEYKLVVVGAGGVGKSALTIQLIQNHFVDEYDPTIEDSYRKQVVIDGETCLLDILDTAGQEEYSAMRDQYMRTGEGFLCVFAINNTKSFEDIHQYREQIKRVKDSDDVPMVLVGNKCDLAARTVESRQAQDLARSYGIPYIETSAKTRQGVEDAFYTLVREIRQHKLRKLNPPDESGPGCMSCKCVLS

As for `COc1cc(/C=N/NC(=O)C(Cc2c[nH]c3ccccc23)NC(=O)OCc2ccccc2)cc([N+](=O)[O-])c1O` (stereo not given), the compound was classed as inactive in test [1], in test [4] and in test [6]. In test [2], the fluorescence, percent of control (lower = inhibition) came out at 29.6%. The compound further displayed a GTP binding, percent of control in test [3] of 74%. Also, the GTP binding signal, raw median fluorescence (lower = inhibition) (MCF (arbitrary fluorescence units)) in test [5] was 208.

Turning to `O=C(O)COc1ccccc1/C=N/NC(=O)c1cc(-c2ccc(F)cc2)nc2ccccc12`, the result in test [1], in test [4] and in test [6] was inactive. In test [2], the fluorescence, percent of control (lower = inhibition) came out at 30.7%. The same compound showed a GTP binding, percent of control in test [3] of 80.5%. Moreover, in test [5], the GTP binding signal, raw median fluorescence (lower = inhibition) (MCF (arbitrary fluorescence units)) is 177.

For the compound `O=C(Nc1ccc(N2CCOCC2)c(Cl)c1)c1ncn[nH]1`, the compound was called inactive in test [1], in test [4] and in test [6]. Also, the fluorescence, percent of control (lower = inhibition) in test [2] turned out to be 104%. For the same compound, the GTP binding, percent of control in test [3] came out at 203%. This compound also had a GTP binding signal, raw median fluorescence (lower = inhibition) (MCF (arbitrary fluorescence units)) in test [5] of 241.

As for `Cc1ccc(/C=N/N(C)C2=NS(=O)(=O)c3ccccc32)o1`, the result in test [1], in test [4] and in test [6] was inactive. Moreover, in test [2], the fluorescence, percent of control (lower = inhibition) is 27.1%. This compound yielded a GTP binding, percent of control in test [3] of 57.3%. For the same compound, in test [5], the GTP binding signal, raw median fluorescence (lower = inhibition) (MCF (arbitrary fluorescence units)) was determined as 132.

As to `O=c1n(Cc2ccc(Cl)cc2)c2sc3c(c2c2ncnn12)CCCC3`, the compound was called inactive in test [1], in test [4] and in test [6]. Further, in test [2], the fluorescence, percent of control (lower = inhibition) is 78.9%. Moreover, the GTP binding, percent of control in test [3] was determined as 126%. In test [5], this compound registered a GTP binding signal, raw median fluorescence (lower = inhibition) (MCF (arbitrary fluorescence units)) of 146.

With `Cn1nc([N+](=O)[O-])c(C(C#N)c2ccccn2)c(Cl)c1=O` (stereo not given), the compound was called inactive in test [1], in test [4] and in test [6]. In addition, in test [2], the fluorescence, percent of control (lower = inhibition) came to 24%. Besides, the GTP binding, percent of control in test [3] worked out at 74.7%. In test [5], this compound showed a GTP binding signal, raw median fluorescence (lower = inhibition) (MCF (arbitrary fluorescence units)) of 201.

As to `CC1=CC(=O)C=C(C)C1=NOS(=O)(=O)c1ccccc1`, the compound was called inactive in test [1], in test [4] and in test [6]. Further, in test [2], the fluorescence, percent of control (lower = inhibition) amounted to 29.6%. The compound further displayed a GTP binding, percent of control in test [3] of 81.2%. In test [5], the GTP binding signal, raw median fluorescence (lower = inhibition) (MCF (arbitrary fluorescence units)) was 223.

On to `CCOC(=O)c1nn(-c2ccccc2)c(=O)cc1SC(C)C`, for which the call in test [1], in test [4] and in test [6] was inactive. Also, in test [2], the fluorescence, percent of control (lower = inhibition) was 51.2%. The same compound came in with a GTP binding, percent of control in test [3] of 61.6%. This compound also displayed a GTP binding signal, raw median fluorescence (lower = inhibition) (MCF (arbitrary fluorescence units)) in test [5] of 204.

As for `CSc1nnc(-c2cc(Br)ccc2N=Cc2c(C)[nH]n(-c3ccccc3)c2=O)c(=O)[nH]1`, the result in test [1], in test [4] and in test [6] was inactive. For the same compound, the fluorescence, percent of control (lower = inhibition) in test [2] stood at 24.2%. In test [3], this compound gave a GTP binding, percent of control of 67.4%. Moreover, in test [5], the GTP binding signal, raw median fluorescence (lower = inhibition) (MCF (arbitrary fluorescence units)) was 183.

Turning to `O=C(CSc1ccccc1)Nc1ccc(C(=O)Nc2cccc(O)c2)cc1`, the compound was called inactive in test [1], in test [4] and in test [6]. For the same compound, the fluorescence, percent of control (lower = inhibition) in test [2] was determined as 33.6%. Further, in test [3], the GTP binding, percent of control is 77.9%. The compound also displayed a GTP binding signal, raw median fluorescence (lower = inhibition) (MCF (arbitrary fluorescence units)) in test [5] of 193.

Take `Cn1cccc1/C=C1\SC(=S)N(NC(=O)c2ccccc2Cl)C1=O`: the result in test [1], in test [4] and in test [6] was inactive. Further, the fluorescence, percent of control (lower = inhibition) in test [2] was found to be 24.6%. Moreover, in test [3], the GTP binding, percent of control is 62.8%. The GTP binding signal, raw median fluorescence (lower = inhibition) (MCF (arbitrary fluorescence units)) in test [5] stood at 178.

Turning to `COc1ccc(-c2nnc(CSc3nc4ccccc4c(=O)n3C)o2)cc1OC`, the call in test [1], in test [4] and in test [6] was inactive. Further, in test [2], the fluorescence, percent of control (lower = inhibition) stood at 39.2%. This compound gave a GTP binding, percent of control in test [3] of 87.3%. For the same compound, the GTP binding signal, raw median fluorescence (lower = inhibition) (MCF (arbitrary fluorescence units)) in test [5] is 320.

With `O=C(Nc1cccc(-c2nc3ncccc3o2)c1)c1sc2ccccc2c1Cl`, the call in test [1], in test [4] and in test [6] was inactive. Moreover, the fluorescence, percent of control (lower = inhibition) in test [2] is 88.9%. The compound also returned a GTP binding, percent of control in test [3] of 340%. In test [5], this compound showed a GTP binding signal, raw median fluorescence (lower = inhibition) (MCF (arbitrary fluorescence units)) of 343.

Regarding `Cc1ccc(/C(N)=N/OC(=O)CCC2CCCCC2)cc1`, the compound was called inactive in test [1], in test [4] and in test [6]. Moreover, in test [2], the fluorescence, percent of control (lower = inhibition) came to 80.5%. The GTP binding, percent of control in test [3] worked out at 154%. The GTP binding signal, raw median fluorescence (lower = inhibition) (MCF (arbitrary fluorescence units)) in test [5] worked out at 180.

As to `O=S(=O)(Nc1cccc(-c2cn3cccnc3n2)c1)c1ccccc1`, the result in test [1], in test [4] and in test [6] was inactive. In addition, the fluorescence, percent of control (lower = inhibition) in test [2] worked out at 34.9%. For the same compound, the GTP binding, percent of control in test [3] was determined as 48.7%. Also, the GTP binding signal, raw median fluorescence (lower = inhibition) (MCF (arbitrary fluorescence units)) in test [5] is 114.

For the origin of these results see PubChem BioAssay.
